An excerpt weighted towards active compounds, which were near 8.1% of everything screened.
KB-3-1 cytotox: kills parental KB-3-1 adenocarcinoma cells. KB-3-1 viability, CellTiter-Glo ATP luminescence, 72 h. Potency, µM (titrated, usually from 46.1 µM), actives largely listed as cytotoxic. 1.4% of 400,000 active; note: nearly all actives have a fitted effect of over 60% in size
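Parental KB-3-1 adenocarcinoma cells in phenol-red-free DMEM with 10% FBS were pin-treated with compounds at several concentrations, incubated 72 h at 37 °C, and viability read by CellTiter-Glo luminescence; concentration-effect curves were fitted after normalization.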
KB-V1 cytotox: kills drug-selected multidrug resistant KB-V1 cells | KB-V1 MDR cells viability, CellTiter-Glo, 72 h | Potency, µM (highest dose often 46.1 µM), hits mostly cytotoxic | 3.4% of 400,000 active; note: nearly all actives have a fitted effect of over 60% in size
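In this primary screen, KB-V1 cells overexpressing P-gp are incubated with library compounds (lowest to highest concentration) for 72 h at 37 degrees C before a luminescent ATP viability read.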
SW480 rerep: DNA re-replication induction in SW480 cells; AID 624297; Potency, µM (top dose mostly 46.1 µM), actives largely listed as activators; 1.8% of 340,000 active; SW480 DNA re-replication, Hoechst DNA content imaging, 48 h; note: nearly all actives have a fitted effect of over 55% in size
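250 cells/well; 23 nL cpd via pin tool; 48 hr, 37 C, 5% CO2; Hoechst 40 min; imager read of total nuclear intensity, ex 405/em 500-530 nm.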
MCF10A rerep: induces DNA re-replication in MCF 10a normal breast cells. Potency, µM (titrated, usually from 46.1 µM), actives largely listed as activators. 2.9% of 350,000 active. AID 624296. MCF 10A DNA re-replication, Hoechst nuclear intensity, 48 h; note: nearly all actives have a fitted effect of over 50% in size
ELG1 DNA repair: ELG1-dependent DNA repair inhibition | Potency, µM (doses to about 46.1 µM), usual class: inhibitors | 2.3% of 330,000 active | HEK293T ELG1-luciferase reporter, luminescence, 16 h; DNA damage induced by 5-fluorouridine; note: nearly all actives have a fitted effect of over 55% in size
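Cells (2,000 per well) received 5-fluorouridine plus test compound or DMSO and were incubated 16 hr at 37 °C, 5% CO2. Luciferase activity was read by luminescence 30 min after ONE-Glo addition; signal suppression marked inhibition of damage-induced ELG1 function.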
Hits are given with their value; i = inactive; ? = inconclusive; nt = no result shown. Calls come from the whole dose curve; as a rule, active = well fitted curve in the direction sought with a large enough effect; inconclusive = small, poorly fitted or top-dose-only effect, or another doubt; inactive = no such curve, though single readings can be large; an effect the other way counts as inactive or inconclusive.

SMILES | KB-3-1 cytotox | KB-V1 cytotox | SW480 rerep | MCF10A rerep | ELG1 DNA repair
Fc1ccc(CNc2ccc(N3CCN(Cc4ccccc4)CC3)cc2)cc1 | ? | i | ? | i | 7.3µM
CCOc1cc(/C=N/NC(=O)c2ccc(-c3csc(Nc4ccc(C)cc4)n3)cc2)ccc1OCC(=O)O | i | i | i | i | ?
COC(=O)c1ccc(CN2CCc3ccc(NC(=O)c4ccncc4)cc3C2)cc1 | ? | 13µM | i | ? | ?
O=C(C[n+]1ccccc1)N/N=C/c1cc(Br)ccc1F | i | i | i | i | ?
COc1cccc(/C=C/C(=O)Nc2ccc3nc(N4CCN(C)CC4)cc(C)c3c2)c1OC | i | i | nt | nt | nt
CCOc1ccc2nc(Cl)c(C3CC(c4ccccc4)=NN3C(=O)CCC(=O)O)cc2c1 (configuration not stated) | i | i | nt | nt | nt
COCCCN=C1NN=C(c2cc(C)n(-c3ccccc3)c2C)CS1 | i | i | ? | ? | ?
COc1ccc2nc(N3C(=O)CNC3=S)sc2c1 | ? | 5.8µM | i | ? | ?
CC(C)Oc1ccc(/C=N/NC(N)=S)cc1 | ? | 15µM | ? | ? | ?
Cc1cccn2c(=O)c3cc(C(=O)NC4CCCC4)c(=N)n(CCCN4CCOCC4)c3nc12 | i | i | 1.5µM | i | i
O=C(O)COc1ccc(/C=C/C(=O)c2ccc(C3CCCCC3)cc2)cc1 | i | i | ? | ? | ?
S=C(Nc1ccccc1Cl)N1CCN(c2ccccn2)CC1 | i | i | i | i | i
CCOC(=O)c1cnc(-n2nc(C)cc2C)nc1N(CC)CC | i | 1.64µM | ? | i | ?
N#CCSc1ncnc2sc3c(c12)CCC3 | i | i | i | i | i
COc1cccc(CNC(=O)C2Cc3cc(S(=O)(=O)N4CCCCCC4)ccc3N2C(C)=O)c1 (configuration not stated) | i | ? | nt | nt | nt
C[C@H]1CN(CCc2ccccc2)C(=O)[C@@H]1CC(=O)Nc1ccc(Br)cc1 | i | i | nt | nt | nt
Clc1ccc(N=c2ssnc2Cl)cc1 | 21µM | 21µM | ? | ? | 16µM
C=CCn1nc(-c2ccccc2)c(N2CCCCC2)cc1=O | i | ? | i | i | i
COc1ccc(-c2cc(=O)oc3cc4occ(C)c4cc23)cc1 | i | ? | ? | ? | ?
COC(=O)C(NNc1ccc(F)cc1)(NC(=O)c1ccccc1)C(F)(F)F (configuration not stated) | i | 18µM | i | i | i
CC(=O)c1ccc(N2CCN(C(=O)Nc3ccc(Cl)cc3)CC2)cc1 | i | ? | i | i | 16µM
O=C1N/C(=C\c2ccc(O)cc2)C(=O)c2ccccc21 | ? | i | 13µM | 3.2µM | i
Cn1c(CN2CCCCC2)nc2cc(NC(=O)c3ccccc3)ccc21 | i | 8.2µM | i | i | ?
CCc1nn(-c2ccccc2)c2c1-c1cc(OC)c(OC)cc1C1(N2)C(=O)Nc2ccccc21 (configuration not stated) | i | ? | ? | 21µM | 21µM
CCN(CC)CCNC(=O)c1cc2c(=O)n(C)c3ccccc3c2s1 | i | ? | ? | 23.1µM | ?
SMILES | KB-3-1 cytotox | KB-V1 cytotox | SW480 rerep | MCF10A rerep | ELG1 DNA repair
COc1nc(=O)n(C2C=CC(=O)O2)cc1F (configuration not stated) | i | i | nt | nt | nt
Cc1nc2cccnc2n1-c1cccc(C(=O)NCc2ccc(OC(C)C)cc2)c1 | i | i | nt | nt | nt
CN(C)S(=O)(=O)c1ccccc1C#N | i | i | i | i | i
CC[C@@]12CCCN3CCc4c(n(c5ccccc45)[C@](O)(C(=O)OC)C1)C32 (some centres not stated) | nt | nt | i | i | nt
Cn1ncc2c(O/N=C(\N)c3ccc(C(C)(C)C)cc3)ncnc21 | ? | 13µM | 9.2µM | 18.4µM | ?
O=S(=O)(Nc1cccc2c1CCCC2)c1ccc(Cl)cc1 | ? | ? | i | 16µM | i
COc1ccc(-c2nc3scc(-c4ccccc4)n3n2)cc1 | ? | 18µM | ? | i | i
Cc1ccc(S(=O)(=O)n2nccc2-c2c(-c3ccccc3)noc2C)cc1 | ? | ? | 13µM | 12µM | ?
CCOc1cccc2cc(C(=O)N3CCN(C/C=C/c4ccccc4)CC3)c(=O)oc12 | i | 8.2µM | i | i | ?
NS(=O)(=O)c1ccc(CCNc2ncnc3sccc23)cc1 | i | i | i | ? | ?
COc1cc2c(cc1OC)C(c1cccc(C)c1)CC(=O)N2 (configuration not stated) | i | i | 4.11µM | i | i
COc1ccc(C2c3ccc4ccccc4c3Oc3ncn(CCN4CCOCC4)c(=N)c32)cc1OC (configuration not stated) | i | i | i | i | i

Assay outcomes as filed in PubChem BioAssay.
